Shown is part of a subset that was picked to be rich in hits.
PD-1 reversal = activators reversing PD-1 mediated T-cell inhibition, primary screen, luminescence, primary human CD4 T cells, PD-L1 beads. activation, % (no concentration beside the values). AID 2316, 2010. CellTiter-Glo 96 h. 29,000 tested, under 10 active; call rule not given here;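 note: 0% = median vehicle wells and 100% = positive control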
STK33 inh = STK33 kinase inhibitors, primary screen, biochemical, luminescence, ADP-Glo, MBP substrate; Serine/threonine-protein kinase 33 (Homo sapiens), Q9BYT3; inhibition, % at 12.5 µM; actives 0.44% (n = 27,000); in the data active = inhibition above about 20%; inconclusive = no clear call, values can overlap the other calls
Target sequence (Q9BYT3 whole entry, looked up): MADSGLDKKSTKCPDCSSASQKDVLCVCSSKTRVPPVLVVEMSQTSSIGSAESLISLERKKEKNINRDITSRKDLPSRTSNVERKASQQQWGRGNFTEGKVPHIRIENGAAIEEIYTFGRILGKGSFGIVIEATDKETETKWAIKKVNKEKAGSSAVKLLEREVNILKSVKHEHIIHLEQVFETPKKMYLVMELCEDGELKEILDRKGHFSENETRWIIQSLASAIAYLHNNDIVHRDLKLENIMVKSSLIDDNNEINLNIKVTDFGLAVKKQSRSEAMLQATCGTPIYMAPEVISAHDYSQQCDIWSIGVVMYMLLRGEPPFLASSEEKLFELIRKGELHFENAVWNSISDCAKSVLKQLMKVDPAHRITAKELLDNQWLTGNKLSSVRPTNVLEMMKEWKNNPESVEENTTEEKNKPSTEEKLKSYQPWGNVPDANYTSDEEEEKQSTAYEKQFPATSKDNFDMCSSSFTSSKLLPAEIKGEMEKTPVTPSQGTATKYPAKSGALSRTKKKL
NOMO-1 viab = NOMO-1 AML cell viability reduction, primary screen, STK33 inhibitor project, CellTiter-Glo luminescence | inhibition, % (test concentration not listed) | actives 7.5% (n = 37,000) | NOMO-1 AML viability, 72 h; in the data active = inhibition above about 80%; inconclusive = no clear call, values can overlap the other calls
The depositor's hits bear a star.

Screening CC(C)NC(=O)Nc1cccc2c1O[C@@H](CN(C)Cc1ccc(C(F)(F)F)cc1)[C@@H](C)CN([C@H](C)CO)C2=O returned PD-1 reversal -2 and NOMO-1 viab 9.
Screening C[C@H](CO)N1C[C@H](C)[C@H](CN(C)Cc2ccncc2)Oc2ccc(NC(=O)Nc3cccc4ccccc34)cc2CC1=O returned NOMO-1 viab 125*.
For COc1cccc(C(=O)Nc2sc3c(c2C(=O)NCc2cccnc2)CCCC3)c1 the results were PD-1 reversal 0, STK33 inh -2 and NOMO-1 viab 30.
C[C@@H]1CN([C@@H](C)CO)C(=O)Cc2cc(NC(=O)Cc3cn(C)c4ccccc34)ccc2O[C@@H]1CN(C)Cc1ccccc1 was read as PD-1 reversal -4, STK33 inh 1 and NOMO-1 viab 37.
Screening COc1cc(OC)c(C2=NOC(C(=O)Nc3c(C)nn(Cc4ccc(F)cc4)c3C)C2)cc1Cl (stereo not given) returned PD-1 reversal -3, STK33 inh 0 and NOMO-1 viab 31.
For Cc1cc(C(=O)Nc2cccc3c2O[C@H](CN(C)Cc2ccc(Cl)c(Cl)c2)[C@H](C)CN([C@@H](C)CO)C3=O)n(C)n1 the results were PD-1 reversal -3 and NOMO-1 viab 11.
For CCc1ccc(OCC(=O)Nc2sc3c(c2C(=O)OC)CCC3)c(Br)c1 the results were PD-1 reversal 0, STK33 inh -5 and NOMO-1 viab 2.
Screening Cc1cc(C)c(S(=O)(=O)N(C)CC(=O)Nc2ccc(F)c(Cl)c2)c(C)c1 returned PD-1 reversal -1, STK33 inh 0 and NOMO-1 viab 28.
`C[C@H](CO)N1C[C@H](C)[C@@H](CN(C)CC2CCCCC2)Oc2c(NC(=O)NC3CCCCC3)cccc2C1=O` gave NOMO-1 viab 54.
C[C@@H]1CN([C@@H](C)CO)C(=O)c2cccc(NC(=O)C3CCCCC3)c2O[C@@H]1CN(C)CC1CC1 was read as PD-1 reversal 2 and NOMO-1 viab 31.
`C[C@H]1CN([C@@H](C)CO)C(=O)Cc2cc(NC(=O)Nc3ccc(F)cc3)ccc2O[C@H]1CN(C)Cc1ccccc1` gave PD-1 reversal 0, STK33 inh 0 and NOMO-1 viab 11.
C[C@@H]1CN([C@H](C)CO)C(=O)Cc2cc(NC(=O)CCCCCC(=O)Nc3ccccc3N)ccc2O[C@@H]1CN(C)Cc1ccc(Oc2ccccc2)cc1 was read as PD-1 reversal -1 and NOMO-1 viab 128*.
`Cc1ccc2c(c1)-c1c(ssc1=S)C(C)(C)N2C(=O)C(C)C` gave PD-1 reversal 1 and NOMO-1 viab 19.
Screening COc1ccc(NC(=O)CSc2nccc(=O)[nH]2)cc1Cl returned PD-1 reversal -1, STK33 inh -6 and NOMO-1 viab -14.
For COc1ccc(C(C)NC(=O)c2cc(-c3ccccn3)nc3ccc(Br)cc23)cc1OC (stereo not given) the results were STK33 inh 0 and NOMO-1 viab 90*.
`O=C1C(=O)N(Cc2cccnc2)C(c2ccc(Br)cc2)C1C(=O)c1cccs1` (stereo not given) gave PD-1 reversal 3, STK33 inh -2 and NOMO-1 viab -2.
COc1ccc(S(=O)(=O)Nc2cccc3c2O[C@@H](CN(C)Cc2ccc(C(=O)Nc4ccccc4N)cc2)[C@@H](C)CN([C@@H](C)CO)C3=O)cc1 was read as PD-1 reversal -2 and NOMO-1 viab 112*.
`O=C(COc1ccccc1[N+](=O)[O-])Nc1ccc(O)c(-c2nc3ccccc3s2)c1` gave STK33 inh 5 and NOMO-1 viab 79.
O=C(CCc1ccc(O)cc1)c1c(O)cc(O)cc1O was read as STK33 inh 35* and NOMO-1 viab -14.
Screening C=CCc1ccc(O[C@@H]2O[C@H](CO)[C@@H](O)[C@H](O)[C@H]2O)c(O[C@@H]2O[C@H](CO)[C@@H](O)[C@H](O)[C@H]2O)c1 returned PD-1 reversal -1, STK33 inh -2 and NOMO-1 viab 120*.
O=C(O)CCSc1nc2ccccc2s1 was read as STK33 inh 0 and NOMO-1 viab 17.
C[C@H]1CN([C@@H](C)CO)C(=O)c2cccc(NC(=O)c3ccc(-c4nccs4)cc3)c2O[C@H]1CN(C)Cc1ccc(C(F)(F)F)cc1 was read as NOMO-1 viab 72.
`COc1ccc(/C=C2\C(=O)c3ccccc3OC2c2ccccc2)cc1` (stereo not given) gave PD-1 reversal 0 and NOMO-1 viab 120*.
`Cc1cccc(OCC(=O)Nc2ccc(Cl)c(-c3nc4ccc(C)cc4o3)c2)c1` gave STK33 inh 1 and NOMO-1 viab 29.
For C[C@@H]1CCCCO[C@@H](CN(C)C)[C@@H](C)CN([C@H](C)CO)C(=O)c2cc(NC(=O)c3ccccc3)ccc2O1 the results were NOMO-1 viab 123*.
For N#Cc1c(NC(=O)CSc2n[nH]c(-c3ccc(Cl)cc3)n2)sc2c1CCCC2 the results were PD-1 reversal 1, STK33 inh -2 and NOMO-1 viab 8.
For Cc1cc(N(CC(=O)Nc2cc(Cl)ccc2Cl)S(C)(=O)=O)ccc1Br the results were STK33 inh 2 and NOMO-1 viab 5.
Screening Cc1ccc(CN2C(=O)N(c3ccccc3)C(=O)C2CC(=O)Nc2ccccc2)cc1 (stereo not given) returned PD-1 reversal -1, STK33 inh 2 and NOMO-1 viab -4.
Screening CC(=O)OC1COC(OC2C(O)C(C)OC(OC3C(OC4CCC5(C)C(CCC6(C)C5CC=C5C7CC(C)(C)CCC7(C(=O)O)CCC56C)C4(C)CO)OCC(O)C3O)C2O)C(O)C1OC(C)=O (stereo not given) returned PD-1 reversal -9, STK33 inh -4 and NOMO-1 viab 122*.
For O=C(/C=C/Sc1ccc(Cl)cc1)c1ccccc1 the results were PD-1 reversal -6 and NOMO-1 viab 123*.
Cc1cccc(Nc2ncnc(N)c2[N+](=O)[O-])n1 was read as STK33 inh 5 and NOMO-1 viab 1.
For C[C@H]1CN([C@@H](C)CO)C(=O)c2cc(NS(=O)(=O)c3ccccc3)ccc2O[C@@H]1CN(C)Cc1ccc(C(F)(F)F)cc1 the results were PD-1 reversal -3 and NOMO-1 viab 42.
`C[C@H]1CN([C@@H](C)CO)C(=O)c2cc(NC(=O)Nc3ccc(C(F)(F)F)cc3)ccc2O[C@@H]1CN(C)S(=O)(=O)c1ccc(Cl)cc1` gave PD-1 reversal -1 and NOMO-1 viab 121*.
`COc1ccc2c(OC)ccc3c2c1C=CC3=O` gave PD-1 reversal -1 and NOMO-1 viab 11.
Screening NCCOc1ccc(Cl)cc1 returned PD-1 reversal -4, STK33 inh -2 and NOMO-1 viab 111*.
For C[C@@H]1CN([C@@H](C)CO)C(=O)Cc2cc(NS(=O)(=O)c3cn(C)cn3)ccc2O[C@@H]1CN(C)Cc1ccc(C(=O)Nc2ccccc2N)cc1 the results were PD-1 reversal 1 and NOMO-1 viab 32.
